The first assay has as its system LXRb homodimer (NR concentration 270 nM). As to the kind of experiment: PBM binding z-score (relative to random genomic background probes); higher = stronger binding; sequences stand for … in GC…GCGATTGACAGCGTAGAATGAAGG
A digest of the protocol:
(§1)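 Scanned fluorescence from custom Agilent 4×180K protein-binding microarrays was regression-normalized. Binding z-scores use random background probes as reference. Ligand-free nuclear receptor dimers were incubated on the arrays for 1 h and detected with antibodies against each partner (one per run).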
Consider TCTGCTAGGTCAGTTGGTCCGCTAACGAGCTGCC, for which the PBM binding z-score is 0.781.
Same read-out and setting: then CGAACTCGGTCAAGGACAGTGAATCTCCGCACGC, with -0.75; and CCTCGCAGGCCAATCTGGGTCACTCAAGGCTTGA, with -0.638.
The same measure, in the same setting: the figure for TCATAGAGGTAAAGGTGAAAGTCGAACGATATGA is -0.862.
Same read-out and setting: then CCTAGTGGGCCATCAGGTCATTGATATCAACGTT, with -0.159; and ATCGAAAGGTGGAAGGTGAGTATACCCACCCGAA, with -0.0817.
Sequence AGAATGAGGTTATACGTAGATCAGGGGAGAAAGT had a PBM binding z-score of 0.558.
Sequence TCTATTAGTTGATTAGGGCAACCGCAACAGCGGA showed a PBM binding z-score of 0.245.
Sequence ACTTACGGGTTAACGAGGTTATAGCACGCGTATA had a PBM binding z-score of 0.221.
Turning to CGAACTGGGTCAGAACAGGACAGTGAAGGATGAT, the PBM binding z-score is -0.721.
In the case of TCATATAGGCAAACAGGTGAAAGTCCGTAAGTTA, the PBM binding z-score is -0.318.
The same measure, in the same setting: the figure for GCACCAAGGTGAATAGGTCGTTGATGAGTAGGCG is -0.835; for AGAATGAGGTTATTAAGATCAGGGTATTGCGGTC it is 0.122; for GCTTGTAGATCAAGGGTAAGAAAGACTAAGCTAA it is -0.8.
For ACAGACAGGTGAGTGAAGGTAACTTAGCTGGACG, the PBM binding z-score was -0.62.
Turning to GCATATAGGTAATACAAGGTGAGAGTCCGATTGT, the PBM binding z-score is -0.459.
As for TCTCGGAGGACACGAAGGGCAGAGCTTTCCAGAG, the PBM binding z-score was -1.26.
For CCTGCTAGGTCGTGGTCAGCTAATCTACAGTATG, the PBM binding z-score was -0.563.

A further assay deals with PPARa:RXRa (NR concentration 270 nM, RXRa partner concentration 90 nM). The description is as above. A digest of the protocol: as §1
ATGTCTAGGTAAAGTTCAGTGAAAGATCGATAGA came in with a PBM binding z-score of 2.56.
The sequence TATTGTAGATCAACAGGAGGTTAAGAAAGATCGA came in with a PBM binding z-score of 1.46.
In the case of ATCGAGAGGTCGAGGTGAGTATAGAGAAAGGGAA, the PBM binding z-score is 3.68.
TCTTGTAGATTAACAGGAGGTTAAGAAAGATCGA displayed a PBM binding z-score of 1.06.
CAAACTTGGTCACCGGAAGGTCAAAGTCCGCATG: the PBM binding z-score was 3.7.
TAGCCTAGGTCATGCGGGCCAGTATCGTGTCGGC displayed a PBM binding z-score of 3.06.
TCATATAGGTAAATGTGAAAGTCGAACGATATGA showed a PBM binding z-score of 0.983.
The same measure, in the same setting: then TAGCCAAGGTCATGGGCCAGTATACCACGCGAAC, with 6.11; and ATTTCTAGGTAAAGTTCAGTGAAAGATCGATAGA, with 2.82.
With ACTAGGAGGCCAAGGGTCACTCAAGATTAGTCCG, the PBM binding z-score was 4.59.
In the case of CCGACTGGGGCATAAGGATACCATAAGCCAGCCC, the PBM binding z-score was -0.0359.
On the same count and under the same terms, then TCGACTAGGTTACCAATGGGGCATTCAGCTTTCT, with 1.37.
TCTTGTAGATCGGCAGGTTAAGAAAGCTGGCCAA returned a PBM binding z-score of 0.736.
On the same count and under the same terms, the figure for CAAACTAGGTCACGAAAGATCAAAGTCGAATGAC is 5.84; for TCTTGTAGATCAGCAGGTTAAGGAAGCTGGCCAA it is 0.814; for GCGACTGGGGCATCAGCAGGTTACCAAAACTTAA it is 1.34.
The same measure, in the same setting: then CCTCGGAGGACAGAAGGTCAGAGCCGTCCGCTTT, with 1.93.
Sequence ATTGAAAGGTCGACGAGGTGAGTATACACCGTTT showed a PBM binding z-score of 4.55.
CCTATTGGGCCAAAGGTCATTGATTCCAATGCTC gave a PBM binding z-score of 5.83.
AATACAGGGTCACTAGGCGAGAGTAGGTACGAAT showed a PBM binding z-score of 5.66.
In the case of ACTAGTTGGTGAGCTGAGGTCACACACAATTCGG, the PBM binding z-score was 3.35.
On to TCATATAGGTAAAGGTGAAAGGCGAACGATATGA, for which the PBM binding z-score was found to be 3.4.
TCTGCTAGGTCAGTTGGTCCGCTAACGAGCTGCC registered a PBM binding z-score of 0.869.
CGAACTCGGTCAAGGACAGTGAATCTCCGCACGC: the PBM binding z-score amounted to 0.927.
With CCTCGCAGGCCAATCTGGGTCACTCAAGGCTTGA, the PBM binding z-score was found to be 3.
For TCATAGAGGTAAAGGTGAAAGTCGAACGATATGA, the PBM binding z-score was found to be 3.63.
The sequence CCTAGTGGGCCATCAGGTCATTGATATCAACGTT came in with a PBM binding z-score of 2.74.
ATCGAAAGGTGGAAGGTGAGTATACCCACCCGAA gave a PBM binding z-score of 1.53.
Turning to AGAATGAGGTTATACGTAGATCAGGGGAGAAAGT, the PBM binding z-score worked out at 3.05.
Still for that read-out and setting: then TCTATTAGTTGATTAGGGCAACCGCAACAGCGGA, with 1.06; and ACTTACGGGTTAACGAGGTTATAGCACGCGTATA, with 3.12.
Regarding CGAACTGGGTCAGAACAGGACAGTGAAGGATGAT, the PBM binding z-score was 2.66.
Same read-out and setting: the figure for TCATATAGGCAAACAGGTGAAAGTCCGTAAGTTA is 1.33; for GCACCAAGGTGAATAGGTCGTTGATGAGTAGGCG it is 2.37; for AGAATGAGGTTATTAAGATCAGGGTATTGCGGTC it is 2.46.
GCTTGTAGATCAAGGGTAAGAAAGACTAAGCTAA registered a PBM binding z-score of 1.24.
ACAGACAGGTGAGTGAAGGTAACTTAGCTGGACG: the PBM binding z-score was -0.0817.
On the same count and under the same terms, the figure for GCATATAGGTAATACAAGGTGAGAGTCCGATTGT is 0.92.
On to TCTCGGAGGACACGAAGGGCAGAGCTTTCCAGAG, for which the PBM binding z-score was -0.128.
On the same count and under the same terms, the figure for CCTGCTAGGTCGTGGTCAGCTAATCTACAGTATG is 0.699.

Another assay concerns PPARg:RXRa (NR concentration 180 nM, RXRa partner concentration 90 nM). Described as above. A digest of the protocol:
as §1
ATGTCTAGGTAAAGTTCAGTGAAAGATCGATAGA had a PBM binding z-score of 3.51.
Consider TATTGTAGATCAACAGGAGGTTAAGAAAGATCGA, for which the PBM binding z-score stood at 0.641.
ATCGAGAGGTCGAGGTGAGTATAGAGAAAGGGAA returned a PBM binding z-score of 2.19.
Still for that read-out and setting: then TCTTGTAGATTAACAGGAGGTTAAGAAAGATCGA, with 0.145; and CAAACTTGGTCACCGGAAGGTCAAAGTCCGCATG, with 2.29.
Turning to TAGCCTAGGTCATGCGGGCCAGTATCGTGTCGGC, the PBM binding z-score was determined as 1.67.
Turning to TCATATAGGTAAATGTGAAAGTCGAACGATATGA, the PBM binding z-score is 1.44.
The same measure, in the same setting: then TAGCCAAGGTCATGGGCCAGTATACCACGCGAAC, with 5.96; and ATTTCTAGGTAAAGTTCAGTGAAAGATCGATAGA, with 3.19; and ACTAGGAGGCCAAGGGTCACTCAAGATTAGTCCG, with 8.49.
The same measure, in the same setting: then CCGACTGGGGCATAAGGATACCATAAGCCAGCCC, with 1.29; and TCGACTAGGTTACCAATGGGGCATTCAGCTTTCT, with 0.614.
In the case of TCTTGTAGATCGGCAGGTTAAGAAAGCTGGCCAA, the PBM binding z-score is -0.656.
CAAACTAGGTCACGAAAGATCAAAGTCGAATGAC: the PBM binding z-score was found to be 9.56.
On the same count and under the same terms, then TCTTGTAGATCAGCAGGTTAAGGAAGCTGGCCAA, with -0.515; and GCGACTGGGGCATCAGCAGGTTACCAAAACTTAA, with 0.564; and CCTCGGAGGACAGAAGGTCAGAGCCGTCCGCTTT, with -0.186.
Same read-out and setting: then ATTGAAAGGTCGACGAGGTGAGTATACACCGTTT, with 3.33; and CCTATTGGGCCAAAGGTCATTGATTCCAATGCTC, with 11.8.
With AATACAGGGTCACTAGGCGAGAGTAGGTACGAAT, the PBM binding z-score is 7.02.
As for ACTAGTTGGTGAGCTGAGGTCACACACAATTCGG, the PBM binding z-score turned out to be 1.49.
In turn, TCATATAGGTAAAGGTGAAAGGCGAACGATATGA had a PBM binding z-score of 4.29.
Turning to TCTGCTAGGTCAGTTGGTCCGCTAACGAGCTGCC, the PBM binding z-score is -0.334.
The sequence CGAACTCGGTCAAGGACAGTGAATCTCCGCACGC came in with a PBM binding z-score of 0.826.
In turn, CCTCGCAGGCCAATCTGGGTCACTCAAGGCTTGA had a PBM binding z-score of 1.74.
As to TCATAGAGGTAAAGGTGAAAGTCGAACGATATGA, the PBM binding z-score stood at 3.74.
The same measure, in the same setting: the figure for CCTAGTGGGCCATCAGGTCATTGATATCAACGTT is 3.06; for ATCGAAAGGTGGAAGGTGAGTATACCCACCCGAA it is 1.53.
As for AGAATGAGGTTATACGTAGATCAGGGGAGAAAGT, the PBM binding z-score is 1.83.
Sequence TCTATTAGTTGATTAGGGCAACCGCAACAGCGGA displayed a PBM binding z-score of 0.368.
Sequence ACTTACGGGTTAACGAGGTTATAGCACGCGTATA came in with a PBM binding z-score of 1.66.
The same measure, in the same setting: then CGAACTGGGTCAGAACAGGACAGTGAAGGATGAT, with 4.95; and TCATATAGGCAAACAGGTGAAAGTCCGTAAGTTA, with 0.726.
GCACCAAGGTGAATAGGTCGTTGATGAGTAGGCG yielded a PBM binding z-score of 1.17.
Still for that read-out and setting: then AGAATGAGGTTATTAAGATCAGGGTATTGCGGTC, with 1.41; and GCTTGTAGATCAAGGGTAAGAAAGACTAAGCTAA, with 2.55.
Still for that read-out and setting: then ACAGACAGGTGAGTGAAGGTAACTTAGCTGGACG, with 0.693; and GCATATAGGTAATACAAGGTGAGAGTCCGATTGT, with 1.14.
As for TCTCGGAGGACACGAAGGGCAGAGCTTTCCAGAG, the PBM binding z-score was -0.047.
On to CCTGCTAGGTCGTGGTCAGCTAATCTACAGTATG, for which the PBM binding z-score was -0.0367.

For the origin of these results see the supplement of paper PMC6555819.
